Results reported in PubChem BioAssay.
Where “and” joins values, the source holds several entries; their conditions need not be identical. Identical values can stand only once. Calls of active or inactive are those of the source.

Experiment: E. coli DRC41 culture turbidity changes, primary screen, E. coli filamentation inducer project, strain DRC41, OD650, 48 h (AID 1152);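 note: E. coli MC1000 strain DRC41 lacking acrAB efflux pump and sulA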
Details: E. coli DRC41 (acrAB sulA), higher = more signal, called active from +8 up or from −8 down

z-score, inactive:
COC(=O)C1=C(C)N(Cc2ccccc2)[C@]23O[C@](C(=O)OC)(C(=O)N2[C@@H]1c1ccccc1)[C@@H](C(=O)OC)[C@H]3C(=O)OC 0.514 and 0.184
CO[C@@H]1COC(=O)CC=C[C@H](C)COC(=O)[C@H](C)NC(=O)CC=C[C@H]1C -0.762
COC(=O)C1=C(C)N(Cc2ccccc2)C2=C(C(C)=O)[C@H](c3ccccc3)[C@@](O)(C(=O)OC)C(=O)N2[C@@H]1c1ccccc1 0.363 and -0.426
C[N+](C)(C)CCCCNC(=O)[C@H]1C[C@H]2C(=O)N[C@@H](CCCC[N+](C)(C)C)C(=O)N2[C@H]1c1cccc(OCCO)c1 -0.398 and -0.737
CCOC(=O)NN=C1C[C@@H](O)[C@@H](O)[C@@H]2[C@@H]3C(=O)N(Cc4ccc5c(c4)OCO5)C(=O)[C@@H]3CC[C@@H]12 0.806
C[N+](C)(C)CCCCNC(=O)[C@H]1C[C@H]2C(=O)N[C@@H](CCCC[N+](C)(C)C)C(=O)N2[C@H]1c1ccc(O)cc1 -0.0772 and -0.0145
O=c1n(-c2ccccc2)c(=O)n2n1CC[C@@H]1C(=NOC[C@@H](O)COCc3ccco3)[C@H]3O[C@H]3[C@@H](O)[C@@H]12 -1.09 and -0.282
C=C[C@@H](C)[C@H](O)c1ccc(O)c2ccccc12 0.687 and 0.0364
COC(=O)C1=C(C)N(Cc2ccccc2)C2=C(C(C)=O)C[C@@](O)(C(=O)OC)C(=O)N2[C@@H]1c1ccccc1 0.125 and -0.635
CCC[C@@H]1C[C@@]1(CCC)[C@@H](NC(=O)c1ccc(-c2ccccc2)cc1)c1cccc(Cl)c1 -2.52 and -0.473
C=CCN(CCCC)C(=O)C1N(CCOCCO)C(=O)C2C(C(=O)O)C3C=CC21O3 (stereo not given) 0.151 and -0.207
C=CCN(Cc1ccccc1)C(=O)C1N(CCOCCO)C(=O)C2C(C(=O)O)C3C=CC21O3 (stereo not given) 2.01 and 0.924
C=CC[C@@H](O)c1ccc(O)c2ccccc12 1.07 and -0.266
CO[C@@H]1C=CCC(=O)N2CCC[C@H]2C(=O)OC[C@H](C)C(=O)OC[C@H]1C 0.813
CN1C(=O)C2CC=C([C@H]3Oc4ccccc4S(=O)(=O)N4CCC[C@@H]34)CC2C1=O (stereo not given in full) -0.92 and -0.225
CCOC(=O)c1ccc(NC(=O)O[C@H]2[C@H](OC(=O)Nc3ccccc3)[C@@H](OC(=O)Nc3ccccc3)[C@@H](OC)O[C@@H]2CO)cc1 -1.16 and -0.655
C=CCN(Cc1ccccc1)C(=O)C(c1cccs1)N(C(=O)/C=C\C(=O)O)c1c(Cl)cccc1CO (stereo not given) -0.608 and -0.244
CC(CO)N1C(=O)[C@@H]2C3C(=O)OCCC=C[C@H]3OC23C=CCN(CCN2CCOCC2)C(=O)[C@@H]13 (stereo not given in full) -0.671 and -0.55
CO[C@H]1COC(=O)CC=C[C@@H](C)COC(=O)[C@@H](OCc2ccccc2)C=C[C@@H]1C 1.08
CCCC[C@@H]1CN2[C@@H](CC[C@@H](C)[C@@H]2c2ccc(Br)cc2)C(=O)O1 -0.247 and -1.23
CCN1C(=O)[C@H]2[C@H]3[C@H](O)[C@H](O)CC(=NOC[C@@H](O)COCc4ccco4)[C@@H]3CC[C@H]2C1=O -0.423 and -0.268
C=CCN(CCCCC)C(=O)C(c1cccs1)N(C(=O)/C=C\C(=O)O)c1ccc(CCO)cc1 (stereo not given) 0.539 and 0.137
C=CCN(C(=O)C1N(c2c(Cl)cccc2CO)C(=O)C2C(C(=O)O)C3C=CC21O3)c1ccc(OC)cc1 (stereo not given) 0.971 and 2.55
C=CCN(CCCC)C(=O)C1N(C(C)(C)CO)C(=O)C2C(C(=O)O)C3C=CC21O3 (stereo not given) -0.2 and -0.302
C=C[C@@H](C)[C@@H](O)c1ccc(OCCO)cc1 0.155 and 1.8
C=CCN(CCCCC)C(=O)C1N(C(C)(C)CO)C(=O)C2C(C(=O)O)C3C=CC21O3 (stereo not given) -0.548 and -0.511
CCOC(=O)[C@@H]1CC2O[C@]23C[C@@H]1C(=O)N1CCC[C@@H]1[C@H]3O[Si](C)(C)C(C)(C)C (stereo not given in full) -1.1 and -0.757
CCOC(=O)C[C@H]1[C@H](OC(=O)c2ccccc2-c2ccccc2)[C@@H](NC(=O)Cc2ccc(OC)cc2)c2cc(OCCCO)ccc2N1C(=O)Cc1ccc(OC)cc1 2.52 and -0.448
COC(=O)CC=C[C@@H](C)[C@@H](CO)NS(=O)(=O)c1ccc(C)cc1 -0.242 and 0.0668
C[N+](C)(C)CCCCCCNC(=O)[C@@H]1C[C@@H]2C(=O)N[C@@H](CCCC[N+](C)(C)C)C(=O)N2[C@@H]1c1ccc(O)cc1 0.877 and 0.123
COC(=O)C1=C(C)N(Cc2ccccc2)C2=C3C(=O)CCC[C@@H]3[C@@](O)(C(=O)OC)C(=O)N2[C@@H]1c1ccccc1 0.941 and 1.15
O=C1C[C@]2(c3ccc([N+](=O)[O-])cc3)C(=O)N(Cc3ccccc3)c3cc(CO)ccc3[C@H]2N1C1CCCCC1 0.128 and 0.873
CC(C)=CCCC(C)=CCON=C1C[C@@H](O)[C@@H](O)[C@@H]2[C@@H]3C(=O)N([C@@H](C)c4ccccc4)C(=O)[C@@H]3CC[C@H]12 -0.125
C[C@@H]1CC[C@H]2C(=O)NC[C@@H](O)CN2[C@H]1c1ccc(Br)cc1 -1.08 and -0.445
COc1ccc(O[C@H]2C=C[C@@H](c3ccccc3)O[C@@H]2COC(=O)CCC(C)=NO[C@H](C)c2cn([C@H](CO)Cc3ccccc3)nn2)cc1 0.756 and 0.0906
C=CCN(CCCC)C(=O)C(c1cccs1)N(C(=O)/C=C\C(=O)O)c1c(Cl)cccc1CO (stereo not given) 0.518 and 0.0558
CC(CO)N1C(=O)[C@@H]2C3C(=O)OCCC=C[C@H]3OC23C=CCN(c2ccc(Cl)cc2)C(=O)[C@@H]13 (stereo not given in full) -0.0529 and -0.655
C=CCN(C(=O)C(c1cccs1)N(CCOCCO)C(=O)/C=C\C(=O)O)C(C)(C)C (stereo not given) 1.56 and 0.971
C=C[C@H](OC)[C@@H](O)c1ccc(O)c(F)c1 -0.809 and 0.573
CC(CO)N1C(=O)[C@@H]2C3C(=O)OCCC=C[C@H]3OC23C=CCN(C(C)(C)C)C(=O)[C@@H]13 (stereo not given in full) -0.745 and -0.506
